For 30 compounds, Potency results are on record in PubChem BioAssay (NCATS).

Results filed as inconclusive are left out. A call without a number means that no potency is given here. The source made the active and inactive calls. Calls come from the whole dose curve; as a rule, active = well fitted inhibition curve with a large enough effect; inconclusive = small, poorly fitted or top-dose-only effect; inactive = flat fitted curve, though single readings scatter.
Potency is the fitted concentration of half-maximal effect.

Voltage-gated inwardly rectifying potassium channel KCNH2 (Homo sapiens), sequence (Q12809 whole entry, looked up): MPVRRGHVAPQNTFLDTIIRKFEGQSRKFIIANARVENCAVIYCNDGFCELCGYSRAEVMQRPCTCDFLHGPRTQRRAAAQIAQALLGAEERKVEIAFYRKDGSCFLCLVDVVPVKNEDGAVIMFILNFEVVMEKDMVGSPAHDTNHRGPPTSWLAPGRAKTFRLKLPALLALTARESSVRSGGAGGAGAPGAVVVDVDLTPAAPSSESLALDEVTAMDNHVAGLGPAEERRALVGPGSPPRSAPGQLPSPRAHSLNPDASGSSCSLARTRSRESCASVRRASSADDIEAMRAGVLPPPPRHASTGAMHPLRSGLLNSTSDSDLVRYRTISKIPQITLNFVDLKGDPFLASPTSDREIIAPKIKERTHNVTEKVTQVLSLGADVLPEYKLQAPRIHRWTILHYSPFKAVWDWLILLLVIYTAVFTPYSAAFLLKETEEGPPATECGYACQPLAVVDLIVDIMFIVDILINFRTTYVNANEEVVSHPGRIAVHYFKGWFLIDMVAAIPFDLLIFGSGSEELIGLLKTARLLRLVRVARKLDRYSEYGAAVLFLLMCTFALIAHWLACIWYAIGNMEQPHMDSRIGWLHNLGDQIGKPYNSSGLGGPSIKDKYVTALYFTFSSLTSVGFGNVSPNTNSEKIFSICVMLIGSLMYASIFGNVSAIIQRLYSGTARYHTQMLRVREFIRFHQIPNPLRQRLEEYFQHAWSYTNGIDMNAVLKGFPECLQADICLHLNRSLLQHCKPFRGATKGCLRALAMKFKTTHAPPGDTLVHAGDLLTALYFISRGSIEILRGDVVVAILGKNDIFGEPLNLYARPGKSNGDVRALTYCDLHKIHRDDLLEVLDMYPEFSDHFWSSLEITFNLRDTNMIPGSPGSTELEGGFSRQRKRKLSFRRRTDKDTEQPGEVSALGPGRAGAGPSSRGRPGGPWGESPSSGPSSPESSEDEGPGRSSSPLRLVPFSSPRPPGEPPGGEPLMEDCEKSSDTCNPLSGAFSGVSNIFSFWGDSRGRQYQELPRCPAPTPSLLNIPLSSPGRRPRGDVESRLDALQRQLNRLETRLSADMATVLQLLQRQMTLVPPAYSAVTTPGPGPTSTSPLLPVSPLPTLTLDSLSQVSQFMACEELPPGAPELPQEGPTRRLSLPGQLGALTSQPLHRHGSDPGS

This experiment deals with Voltage-gated inwardly rectifying potassium channel KCNH2 (Homo sapiens) (UniProt Q12809). The experiment in a line: qHTS Assay for Small Molecule Inhibitors of the Human hERG Channel Activity (AID 588834).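 Note: lower thallium flux fluorescence means stronger hERG block; nearly all actives have a fitted effect of over 50% in size.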 The note with it: U2OS BacMam hERG, FluxOR thallium flux fluorescence; series mostly up to 46.1 µM. A digest of the protocol:
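hERG-BacMam U2OS, 2000 cells/well; 0.7X FluxOR loading 1 hr RT dark; cpd ~10 min 37 °C; stim buffer; FDSS fluorescence 2 min @ 1 s; AC50 Hill fit.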
Background: In qHTS, concentration-response curves come from the screen itself.
As for `COC1[C@@H](O[C@@H]2O[C@H](C)[C@@H](O[C@H]3C[C@@](C)(O)[C@H](OC(=O)CC(C)C)[C@H](C)O3)[C@H](N(C)C)[C@H]2O)[C@@H](CC=O)C[C@@H](C)[C@@H](O)/C=C/C=C/C[C@@H](C)OC(=O)C[C@H]1OC(C)=O` (stereo not given in full), the Potency entry was “inactive”. Then `CC(=O)Nc1c(I)c(C(=O)N[C@H]2C(O)O[C@H](CO)[C@@H](O)[C@@H]2O)c(I)c(N(C)C(C)=O)c1I` (stereo not given in full), with “inactive”; and `CO/N=C(\C(=O)N[C@@H]1C(=O)N2C(C(=O)O)=C(C[N+]3(C)CCCC3)CS[C@H]12)c1csc(N)n1`, with “inactive”; and `CC(C)[C@@H](C)/C=C/[C@@H](C)[C@H]1CC[C@H]2/C(=C/C=C3\C[C@@H](O)CC[C@@H]3C)CCC[C@]12C`, with “inactive”. As to `CC(C)(C)NCC(O)c1ccc(O)c(CO)n1` (stereo not given), the Potency result was “inactive”. The result for `CCCC(=O)Nc1c(I)cc(I)c(CC(CC)C(=O)O)c1I` (stereo not given) reads “inactive”; that for `CC(C)[C@@H]1CC[C@@H](C)C[C@H]1OC(=O)c1ccccc1O`, “inactive”. Then `Cc1ccc(S(=O)(=O)NC(=O)N[C@@H](C)Cc2ccccc2)cc1`, with “inactive”; and `CC1=C(/C=C/C(C)=C/C=C/C(C)=C/C=C/C=C(C)/C=C/C=C(C)/C=C/C2=C(C)C[C@@H](O)CC2(C)C)C(C)(C)C[C@H](O)C1`, with “inactive”; and `C=CC1=C(C(=O)O)N2C(=O)[C@@H](NC(=O)/C(=N\O)c3csc(N)n3)[C@H]2SC1` (stereo in doubt), with “inactive”.

Turning to `CC(C)C[C@H](NC(=O)[C@@H](COC(C)(C)C)NC(=O)[C@H](Cc1ccc(O)cc1)NC(=O)[C@H](CO)NC(=O)[C@H](Cc1c[nH]c2ccccc12)NC(=O)[C@H](Cc1cnc[nH]1)NC(=O)[C@@H]1CCC(=O)N1)C(=O)N[C@@H](CCCN=C(N)N)C(=O)N1CCC[C@H]1C(=O)NNC(N)=O`, the Potency entry was “inactive”. The result for `CC[C@@H](C)[C@H](N)C(=O)O` reads “inactive”. Then `CC(C)CN(C[C@@H](O)[C@H](Cc1ccccc1)NC(=O)O[C@@H]1CCOC1)S(=O)(=O)c1ccc(N)cc1`, with “inactive”; and `CN[C@@H]1[C@@H](O[C@H]2O[C@H](CO)[C@@H](N)[C@H](O)[C@H]2O)O[C@H]2C[C@@H](N)[C@@H](O[C@H]3[C@H](O)[C@@H](O)[C@H](N)C[C@@H]3N)O[C@@H]2[C@@H]1O`, with “inactive”; and `CC(=NCc1ccccc1)c1ccccc1O`, with “inactive”.

`CC1(C)C(\C=C/C=C\C=C/C=C2/N(CCCCS(=O)(=O)O)c3ccc4ccccc4c3C2(C)C)=[N+](CCCCS(=O)(=O)[O-])c2ccc3ccccc3c21`: the Potency entry is “inactive”. Then `NC[C@@H]1O[C@H](O[C@H]2[C@@H](O)[C@H](O[C@@H]3[C@@H](O)[C@H](N)C[C@H](N)[C@H]3O[C@H]3O[C@H](CO)[C@@H](O)[C@H](O)[C@H]3N)O[C@@H]2CO)[C@H](N)[C@@H](O)[C@@H]1O`, with “inactive”. Then `O=C1c2c(O)cccc2[C@H]([C@@H]2O[C@H](CO)[C@@H](O)[C@H](O)[C@H]2O)c2cc(CO)cc(O)c21`, with “inactive”. In the case of `CCCCCCCCCCCCCCCC(=O)OC[C@@H](O)[C@H]1OC[C@H](O)[C@H]1O`, the Potency entry was “inactive”. The result for `O=C1/C(=C\c2cccs2)CCC/C1=C\c1cccs1` reads “inactive”.

For the compound `CC(=C\c1ccccc1)/C=C1/SC(=S)N(CC(=O)O)C1=O`, the Potency result was “inactive”. The result for `C[S+](C)CCC(N)C(=O)O` (stereo not given) reads “inactive”. The result for `CO/N=C(\C(=O)N[C@@H]1C(=O)N2C(C(=O)O)=C(CSC(=O)c3ccco3)CS[C@H]12)c1csc(N)n1` reads “inactive”; that for `CCCCCCCCCc1ccc(OCCOCCO)cc1`, 14.1 µM (active); that for `CCN(CC)CCOC[C@H]1O[C@@H](O)[C@H](OCCN(CC)CC)[C@@H](O)[C@@H]1O`, “inactive”. The result for `CO/N=C(\C(=O)N[C@@H]1C(=O)N2C(C(=O)O)=C(CSc3nc(C)c(CC(=O)O)s3)CS[C@H]12)c1csc(N)n1` reads “inactive”; that for `O=C(CO)[C@@H](O)[C@H](O)[C@@H](O)C(=O)O`, “inactive”; that for `COc1c(O[C@@H]2O[C@H](CO)[C@@H](O)[C@H](O)[C@H]2O)cc2c(c1OC)-c1ccc(SC)c(=O)cc1[C@@H](NC(C)=O)CC2`, “inactive”. `Cc1c(O)c(=O)ccn1C`: the Potency entry was “inactive”. The result for `O=C(O)c1cc(O)c2c(c1)[C@H]([C@H]1c3cc(C(=O)O)cc(O)c3C(=O)c3c(O[C@@H]4O[C@H](CO)[C@@H](O)[C@H](O)[C@H]4O)cccc31)c1cccc(O[C@@H]3O[C@H](CO)[C@@H](O)[C@H](O)[C@H]3O)c1C2=O` reads “inactive”.
